From PubChem BioAssay AID720708 (National Center for Advancing Translational Sciences (NCATS), 2013)
The whole screen tested about 360,000 compounds, of which about 660 (0.18%) were called active. Not shown: some 2% with an inconclusive outcome. Calls come from the whole dose curve; as a rule, active = well fitted inhibition curve with a large enough effect; inconclusive = small, poorly fitted or top-dose-only effect; inactive = no such curve, though single readings can be large or run the other way. Shown is part of a subset that was picked to be rich in actives. Entries that show only a call come without a potency.

These molecules were tested against Rap guanine nucleotide exchange factor 4 (Homo sapiens) (UniProt Q8WZA2) (assay: qHTS for Antagonist of cAMP-regulated guanine nucleotide exchange factor 2 (EPAC2): primary screen). Settings: EPAC2 GEF exchange of Rap1B-BODIPY-GDP, fluorescence; series mostly up to 114 µM.
Note: nearly all actives have a fitted effect of over 45% in size.

Chain of Rap guanine nucleotide exchange factor 4 (Homo sapiens) (Q8WZA2 whole entry, looked up): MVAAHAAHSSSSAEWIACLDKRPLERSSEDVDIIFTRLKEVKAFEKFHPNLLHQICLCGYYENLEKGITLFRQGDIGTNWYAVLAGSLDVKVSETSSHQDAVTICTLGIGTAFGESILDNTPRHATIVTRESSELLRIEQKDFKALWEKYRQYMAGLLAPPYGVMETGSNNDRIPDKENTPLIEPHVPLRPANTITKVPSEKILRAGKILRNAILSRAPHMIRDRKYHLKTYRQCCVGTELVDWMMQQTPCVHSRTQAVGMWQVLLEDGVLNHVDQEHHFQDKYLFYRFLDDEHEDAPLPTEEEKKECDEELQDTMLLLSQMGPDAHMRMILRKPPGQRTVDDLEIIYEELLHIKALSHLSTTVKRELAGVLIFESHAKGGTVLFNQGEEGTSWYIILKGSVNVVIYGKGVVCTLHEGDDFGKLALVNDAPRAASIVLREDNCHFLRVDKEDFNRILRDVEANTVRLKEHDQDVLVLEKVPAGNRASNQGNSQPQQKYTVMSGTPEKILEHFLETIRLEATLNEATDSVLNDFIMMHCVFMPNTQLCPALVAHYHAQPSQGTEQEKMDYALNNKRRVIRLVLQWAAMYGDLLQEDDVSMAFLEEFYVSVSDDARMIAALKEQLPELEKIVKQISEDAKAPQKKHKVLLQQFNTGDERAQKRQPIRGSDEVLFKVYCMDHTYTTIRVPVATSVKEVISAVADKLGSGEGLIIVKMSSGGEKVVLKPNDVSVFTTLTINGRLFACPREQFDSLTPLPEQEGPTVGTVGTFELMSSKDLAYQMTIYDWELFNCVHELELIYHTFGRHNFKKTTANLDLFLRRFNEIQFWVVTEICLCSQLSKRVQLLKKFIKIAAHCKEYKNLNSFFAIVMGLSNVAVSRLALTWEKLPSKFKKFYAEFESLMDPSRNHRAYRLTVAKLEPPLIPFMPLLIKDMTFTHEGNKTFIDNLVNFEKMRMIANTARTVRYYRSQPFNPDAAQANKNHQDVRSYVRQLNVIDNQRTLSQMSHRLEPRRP

| Compound | Potency |
| --- | --- |
| CC(=O)Nc1ccc(SC[C@H](Cc2ccccc2)N2CC[C@@H](C)CCC2=O)cc1 | inactive |
| Nc1[nH]c(C(=O)c2ccccc2)c(-c2ccc(Br)cc2)c1C(=O)NC1CC1 | inactive |
| O=C1OCCN1C(=O)[C@H]1[C@H](c2ccc(Cl)cc2)C(c2cccc(Cl)c2)=NN1c1ccc(Br)cc1 | inactive |
| CCOC(=O)[C@]12CCCC=C1N(Cc1ccc(Cl)cc1Cl)C(=O)[C@H](CC(=O)N1CCCCC1)C2 | inactive |
| Cc1ccc(Cc2c(-c3ccc(Cl)cc3)nc3c4ccccc4ccn23)cc1 | inactive |
| COC(=O)[C@@]12C[C@@H](CC(=O)N3CCC(c4ccccc4)CC3)C(=O)N(Cc3ccccc3)C1=CCC(C)(C)C2 | inactive |
| Nc1nc(SCC(=O)NN(c2ccccc2)c2ccccc2)n[nH]1 | inactive |
| COC(=O)Cn1c(=NC(=O)c2cc(OC)c(OC)c(OC)c2)sc2cc(OC)ccc21 | inactive |
| CC1(C(=O)NS(=O)(=O)c2cccc(OC(F)F)c2)CCN1C(=O)COc1ccc(Cl)cc1 (stereo not given) | inactive |
| O=C(OCC(=O)N1CCCCCC1)c1cnc(Cl)c(Cl)c1 | inactive |
| CCCCOCCCNC(=O)C[C@@H]1C[C@@]2(C(=O)OCC)CCCC=C2N(CCC2=CCCCC2)C1=O | inactive |
| CC(C)(C)Cc1c(C2CCCCC2)nc2ccc(Br)cn12 | inactive |
| CC1(C(=O)NCc2ccccc2)CSCC(=O)N1CCCn1ccnc1 (stereo not given) | inactive |
| COC(=O)Cc1ccc(N(Cc2ccccc2F)S(=O)(=O)c2ccc(Br)cc2)cc1 | inactive |
| CC(C)Nc1ccc(-n2nc3ccccc3[n+]2[O-])cc1 | inactive |
| O=C(NC1CCCCC1)C(c1cc2ccccc2o1)n1c(=O)c(-c2ccco2)nc2ccccc21 (stereo not given) | inactive |
| COc1cc(N)c(Cl)cc1C(=O)OCC(=O)c1ccc2c(c1)NC(=O)CO2 | inactive |
| COc1ccc(N(CC(=O)NC2CCCCC2)S(=O)(=O)c2c(C)[nH]c(=O)[nH]c2=O)cc1 | inactive |

| Compound | Potency |
| --- | --- |
| S=C(Nc1ccc2c(c1)OCO2)N1CCCC1 | inactive |
| O=C1Nc2ccccc2-n2nnnc2C1N1CCN(c2cccc(C(F)(F)F)n2)CC1 (stereo not given) | inactive |
| CC(=O)NCCC(=O)Nc1nc(C)c(Cc2ccc3c(c2)OCO3)s1 | inactive |
| N#C[C@]1(S(=O)(=O)c2ccccc2)C[C@@H]2ON=C(c3cccc(Br)c3)[C@@H]2C1 | inactive |
| COc1ccc(-c2c(C(C)=O)c(C)nc3sc4c(=O)n(-c5ccc(C)cc5)nnc4c23)cc1 | inactive |
| C[C@@H]1CN([C@@H](C)CO)S(=O)(=O)c2ccc(C#Cc3cccc(F)c3)cc2O[C@H]1CN(C)S(=O)(=O)c1cn(C)cn1 | inactive |
| CC1(C)OC(=O)C2=C(C[C@@H](C3CC3)O[C@H]2c2ccc(Cl)cc2)O1 | inactive |
| CCN(CC)S(=O)(=O)c1cc([N+](=O)[O-])ccc1NNC(=O)Nc1ccccc1 | inactive |
| Cc1c2cnn(-c3ccccc3)c(=O)c2c(C)n1CCCC(=O)N1CCN(C)CC1 | inactive |
| O=C(OC1CC2CC1[C@H]1CCCCN1C2=O)N1CCOCC1 (stereo not given in full) | inactive |
| O=C(CCC(=O)n1ncc2ccccc21)NCc1ccccc1Cl | inactive |
| Cc1ccc(C(=O)Nc2c(-c3ccccc3)[nH][nH]c2=O)cc1 | inactive |
| CCOC(=O)N1CCN(Cc2nc3c(c(=O)n(C)c(=O)n3C)n2Cc2ccccc2)CC1 | inactive |
| CN(Cc1ccccc1)C(=O)COc1ccccc1 | inactive |
| O=c1cccc(-c2ccc(Br)cc2)o1 | inactive |
| CN(C(=O)CSc1nnc(N)s1)c1c(N)n(Cc2ccccc2)c(=O)[nH]c1=O | inactive |
| COC(=O)[C@]12CCCCC=C1N(Cc1ccccc1)C(=O)[C@H](CC(=O)NCc1ccc(C)o1)C2 | inactive |
